From PubChem BioAssay AID720504 (National Center for Advancing Translational Sciences (NCATS), 2013)
Out of some 360,000 compounds screened, about 10,000 (2.8%) were called active. About 4% were inconclusive and are not listed. Calls follow the shape of the dose curve; as a rule, active = well fitted inhibition curve with a large enough effect; inconclusive = small, poorly fitted or top-dose-only effect; inactive = flat fitted curve, though single readings scatter. This excerpt belongs to a sample that is enriched for actives.

target: Serine/threonine-protein kinase PLK1 (Homo sapiens) (UniProt P53350); assay: qHTS for Inhibitors of PLK1-PDB (polo-like kinase 1 - polo-box domain): Primary Screen; details: Plk1 PBD binding of FITC phosphopeptide, fluorescence polarization; also: nearly all actives have a fitted effect of over 65% in size; as to Max response, negative = inhibition: series mostly up to about 57 µM
Sequence (P53350 whole entry, looked up, the tested form may be a part): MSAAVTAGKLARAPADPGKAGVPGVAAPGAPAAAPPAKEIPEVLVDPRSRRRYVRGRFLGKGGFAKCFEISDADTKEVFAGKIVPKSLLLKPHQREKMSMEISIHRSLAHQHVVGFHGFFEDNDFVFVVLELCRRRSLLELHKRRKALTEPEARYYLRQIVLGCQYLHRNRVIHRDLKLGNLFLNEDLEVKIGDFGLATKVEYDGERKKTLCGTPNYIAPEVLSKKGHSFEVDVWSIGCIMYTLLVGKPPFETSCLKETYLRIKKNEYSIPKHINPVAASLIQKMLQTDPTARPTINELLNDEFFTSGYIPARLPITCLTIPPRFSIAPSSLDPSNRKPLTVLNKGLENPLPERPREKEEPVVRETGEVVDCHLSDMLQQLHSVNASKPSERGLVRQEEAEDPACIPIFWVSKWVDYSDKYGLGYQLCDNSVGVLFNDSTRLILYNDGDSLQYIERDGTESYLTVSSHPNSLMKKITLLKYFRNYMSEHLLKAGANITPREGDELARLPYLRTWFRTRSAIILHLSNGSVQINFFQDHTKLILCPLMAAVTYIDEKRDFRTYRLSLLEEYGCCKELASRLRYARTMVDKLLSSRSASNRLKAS
% is scaled to controls: 0 for no effect and ±100 for the full control effect; potency is read from the fitted curve at half-maximal effect.

Potency, active:
Cc1cc(C)c2nc(-c3cccnc3)cc(C(=O)Nc3ccc(S(=O)(=O)Nc4onc(C)c4C)cc3)c2c1 42.3 µM
O=C(COc1ccccc1F)Nc1nc(-c2ccccn2)cs1 11.9 µM
CCCCN1C(=O)CCC(C(=O)O)C1c1ccc(OC)cc1 (stereo unspecified) 26.7 µM
O=C(c1ccc[nH]c1=S)N1CCN(S(=O)(=O)c2ccc(Br)cc2Cl)CC1 26.7 µM
Cc1ccnc(-n2sc3ccccc3c2=O)n1 3.77 µM
CC1CCN(C(=O)c2ccc(S(=O)(=O)Cc3cc(F)ccc3F)c([N+](=O)[O-])c2)CC1 15 µM
FC(F)(F)C1CCCN(c2nsc3ccccc23)C1 (stereo unspecified) 1.5 µM
CN1C(=O)c2cccc3c(N)ccc(c23)C1=O 3.36 µM
Cc1cc(C)c(S(=O)(=O)N2CCOCC2)cc1C 10.6 µM
CN1C(=O)/C(=N/OC(=O)c2ccccc2Br)c2ccccc21 23.8 µM
CCn1c(SCC(=O)N/N=C/C=C/c2ccccc2[N+](=O)[O-])nnc1-c1ccccc1 23.8 µM
O=C(O)/C=C/C(=O)NNc1ccc([N+](=O)[O-])cc1 6.7 µM
O=C(O)c1cccc(S(=O)(=O)Nc2ccc(O)cc2Sc2nc3ccccc3s2)c1 13.4 µM
CCOC(=O)Cc1c(C)nc2c(C#N)c(C)nn2c1C 18.9 µM

Max response, negative = inhibition, inactive:
Cc1cccc(C)c1NC(=O)C(c1cccc2ccccc12)n1c(=O)c(-c2ccco2)nc2ccccc21 (stereo unspecified) -15.3%
Cc1nn(C(C)C(=O)NCCC2=CCCCC2)c(=O)c2nn(-c3ccccc3)c(C)c12 (stereo unspecified) -7.54%
CCCCCC(O)(CCN1CCCCC1)c1ccccc1 (stereo unspecified) -0.139%
Cc1cc(C)nc(SCc2nnc(SCC(=O)Nc3ncc(C)s3)n2Cc2ccco2)n1 -1.22%
COc1cccc(NC(=O)N(C)C[C@@H]2Oc3ncc(Br)cc3C(=O)N([C@@H](C)CO)C[C@H]2C)c1 -14.8%
COC(=O)[C@@]12C[C@@H](CC(=O)N3CCCCC3)C(=O)N(Cc3ccc4c(c3)OCO4)C1=CCC(C)(C)C2 2.15%
CC(=O)Nc1cccc(/C(C)=N/NC(=O)c2c(-c3ccccc3Cl)noc2C)c1 -10.9%
Cc1ccc([C@@H]2CC(=O)[C@@H]3CN(S(=O)(=O)c4ccc(C)cc4)[C@H](c4ccccc4F)C[C@@H]3N2S(=O)(=O)c2ccc(Cl)cc2)cc1 3.58%
CSc1nc(N(C)NC(=O)c2cccc(C)c2)c2ccccc2n1 -6.24%
COc1ccccc1-n1c(SCC(=O)Nc2ccc(Cl)cc2)nc(O)c(Cc2ccccc2)c1=O -10.5%
Cc1ccc(C(=O)N2CCCc3ccccc32)c(Cl)c1 3.98%
O=S1(=O)CC(N2CCC(Cc3ccccc3)CC2)CN1Cc1ccccc1 (stereo unspecified) -4.73%
Cc1ccc(N2CCN(C(=O)c3cccs3)CC2)c(C)c1 -4.91%
O=C(COc1ccc(Br)cc1)OCC(=O)c1ccc[nH]1 -8.67%
O=C1Nc2ccccc2-n2nnnc2C1N1CCN(c2cccc(C(F)(F)F)n2)CC1 (stereo unspecified) -6.8%
CC1(C(=O)NS(=O)(=O)c2cccs2)CCN1C(=O)Cc1ccc(-c2ccccc2)cc1 (stereo unspecified) -1.09%
O=C(C1Cc2ccccc2CN1C(=O)c1ccco1)N1CCN(c2ccccc2)CC1 (stereo unspecified) -14.9%
CC(C)c1ccc(OCC(O)Cn2cnc3ccccc32)cc1 (stereo unspecified) -4.3%
COc1cc(/C=C2/C(=O)NN(c3ccc(F)cc3)C2=O)cc([N+](=O)[O-])c1O -17.7%
O=C(N=C1SC2CS(=O)(=O)CC2N1Cc1ccccc1)c1ccccc1 (stereo unspecified) -10.4%
O=C(O)c1ccccc1/C=N/Nc1ccc(S(=O)(=O)Nc2ccc(Cl)cc2)cc1[N+](=O)[O-] -22.4%
Oc1cccc2ccc(/C=C/c3ccc(Br)s3)nc12 -8.23%
COc1ccc(-c2cc(=O)oc3cc(OCC(=O)N[C@@H](Cc4c[nH]c5ccccc45)C(=O)O)ccc23)cc1 -6.27%
Cc1ccc(S(=O)(=O)NN=C2CC(C)(C)CC(=O)C2(C)C)cc1 -5.23%
COc1c(C(=O)N2CCCC2)ccc2ccccc12 -0.934%
CCCCC[C@H](C)N1C[C@@H](COCc2ccccc2)Oc2cc(N3CCC[C@@H]3CO)ccc2S1(=O)=O -6.61%
OC(c1ccccc1)c1nc(/C=C/c2ccc(C(F)(F)F)cc2)cs1 (stereo unspecified) -1.28%
OC[C@@H]1CN(Cc2cccs2)C[C@H](n2cnc3c(Nc4ccccc4)ncnc32)O1 -1.6%
CCN(C(=O)CSc1ncn[nH]1)c1cccc2ccccc12 -2.53%
CC(=O)Nc1cc(-c2cccc(CO)c2)cn2c(-c3cccc(C(F)(F)F)c3)cnc12 -14.2%
CCC(c1nc2ccccc2[nH]1)n1c(=O)c(-c2cccs2)nc2ccccc21 (stereo unspecified) 7.42%
O=C(NC1Cc2ccccc2C1)c1cc(COc2cccc(C(F)(F)F)c2)on1 -5.34%
COC(=O)c1ccc(/C=N/N2C(C)CCCC2C)cc1 (stereo unspecified) -11.6%
COc1ccc(NC(=O)C2(C)Cc3c(-c4cccc(NC(C)=O)c4)ccnc3O2)cc1 (stereo unspecified) 1.6%
COc1ccccc1-c1cc2nc(NCc3cccc(Cl)c3)ccn2n1 -9.83%
CCOC(=O)[C@]12CCCC=C1N(CCC1=CCCCC1)C(=O)[C@H](CC(=O)N1CCOCC1)C2 -15.5%
CC(C)(C)CC(=O)Nc1nc(C(N)Cc2ccc(C(F)(F)F)cc2)cs1 (stereo unspecified) -8.43%
O=C1CCC(C(=O)OCC(=O)Nc2ccc(OC(F)F)cc2)=NN1 -4.05%
O=C(c1ccc(Oc2ccc(Cl)cc2)c([N+](=O)[O-])c1)N1CCCC1 -8.04%
CCOC(=O)c1ccccc1CN1C(=O)c2ccccc2S1(=O)=O -6.41%
S=C(NN=Cc1ccccn1)Nc1ccccn1 -6.29%
C[C@H](CO)N1C[C@H](C)[C@@H](CN(C)C(=O)c2cccc(F)c2)Oc2cc(-c3cncnc3)ccc2S1(=O)=O -2.44%
COc1cc(NC(=O)c2cc(-c3ccc(F)cc3OC(C)C)n[nH]2)cc(OC)c1OC -10.2%
CCOC(=O)C1CCCN(C(=O)c2cc(-c3cccs3)oc2C)CC1 (stereo unspecified) -3.67%
OC(c1ccc(Cl)cc1)c1ncc(-c2ccc(Cl)cc2)[nH]1 (stereo unspecified) 5.29%
CC1(C(=O)NS(=O)(=O)c2ccc(C#N)cc2)CCN1C(=O)c1ccc(C2CCCCC2)cc1 (stereo unspecified) -18.9%
CCCC/C=C/c1cccc2nncn12 0.37%
